Measurements from the supplement of paper PMC7411054.
Counter-ions that a name gives are not always drawn.

Tests used:
Settings in all cases: treatment time: 24 h
A549-ACTB-RAB5A [1] = assay: lowest phenotypically active concentration; higher = less potent
Procedure, shortened: (§1)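 Fifteen gene-edited A549, HepG2 and WPMY1 reporter lines (BFP segmentation plus GFP and RFP/FusionRed markers) were treated at 0.3, 1, 3 or 9 µM for 24 h, four wells each, then imaged live. Live-cell features per well were normalised to DMSO control wells. Deviation required ≥3 of 4 wells beyond the 95th percentile of DMSO Euclidean distances, and reproducibility required median replicate Pearson correlation above the 95th percentile of non-replicates. Phenotypic activity needed both criteria.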

HepG2-CANX-COX4 [2] = assay: as above
Procedure, shortened: as §1

A549-ACTB-RAB5A [3] = assay: phenotypically active (imaging signature differs from DMSO and reproducible) at any of 0.3-9 uM (binary (1 = active, 0 = inactive)); higher = active
Procedure, shortened: as §1

A549-CANX-COX4 = assay: as above
Procedure, shortened: as §1

A549-GM130-SQSTM1 [4] = assay: as above
Procedure, shortened: as §1

A549-TP53BP1-CLTA = assay: as above
Procedure, shortened: as §1

A549-TUBA1B-RELA [5] = assay: as above
Procedure, shortened: as §1

HepG2-ACTB-RAB5A = assay: as above
Procedure, shortened: as §1

HepG2-CANX-COX4 [6] = assay: as above
Procedure, shortened: as §1

HepG2-GM130-SQSTM1 = assay: as above
Procedure, shortened: as §1

HepG2-TP53BP1-CLTA [7] = assay: as above
Procedure, shortened: as §1

HepG2-TUBA1B-RELA = assay: as above
Procedure, shortened: as §1

WPMY1-ACTB-RAB5A = assay: as above
Procedure, shortened: as §1

WPMY1-CANX-COX4 = assay: as above
Procedure, shortened: as §1

WPMY1-GM130-SQSTM1 = assay: as above
Procedure, shortened: as §1

WPMY1-TP53BP1-CLTA = assay: as above
Procedure, shortened: as §1

WPMY1-TUBA1B-RELA = assay: as above
Procedure, shortened: as §1

HepG2-TP53BP1-CLTA [8] = assay: lowest phenotypically active concentration; higher = less potent
Procedure, shortened: as §1

A549-GM130-SQSTM1 [9] = assay: as above
Procedure, shortened: as §1

A549-TUBA1B-RELA [10] = assay: as above
Procedure, shortened: as §1

| SMILES | lowest phenotypically active concentration (A549-ACTB-RAB5A [1]) [µM] | lowest phenotypically active concentration (HepG2-CANX-COX4 [2]) [µM] | phenotypically active (A549-ACTB-RAB5A [3]) | phenotypically active (A549-CANX-COX4) | phenotypically active (A549-GM130-SQSTM1 [4]) | phenotypically active (A549-TP53BP1-CLTA) | phenotypically active (A549-TUBA1B-RELA [5]) | phenotypically active (HepG2-ACTB-RAB5A) | phenotypically active (HepG2-CANX-COX4 [6]) | phenotypically active (HepG2-GM130-SQSTM1) | phenotypically active (HepG2-TP53BP1-CLTA [7]) | phenotypically active (HepG2-TUBA1B-RELA) | phenotypically active (WPMY1-ACTB-RAB5A) | phenotypically active (WPMY1-CANX-COX4) | phenotypically active (WPMY1-GM130-SQSTM1) | phenotypically active (WPMY1-TP53BP1-CLTA) | phenotypically active (WPMY1-TUBA1B-RELA) | lowest phenotypically active concentration (HepG2-TP53BP1-CLTA [8]) [µM] | lowest phenotypically active concentration (A549-GM130-SQSTM1 [9]) [µM] | lowest phenotypically active concentration (A549-TUBA1B-RELA [10]) [µM] |
| --- | --- | --- | --- | --- | --- | --- | --- | --- | --- | --- | --- | --- | --- | --- | --- | --- | --- | --- | --- | --- |
| CN1CCC2=C[C@H](O)[C@H]3OC(=O)c4cc5c(cc4[C@H]3[C@@H]21)OCO5 [Hippeastrine hydrobromide] | 9 | 9 | 1 (active) | 0 (inactive) | 0 (inactive) | 0 (inactive) | 0 (inactive) | 0 (inactive) | 1 (active) | 0 (inactive) | 0 (inactive) | 0 (inactive) | 0 (inactive) | 0 (inactive) | 0 (inactive) | 0 (inactive) | 0 (inactive) | – | – | – |
| CC(C)(O)[C@H]1O[C@H]2CC[C@@]3(C)[C@@](O)(CC[C@H]4Cc5c([nH]c6ccccc56)[C@@]43C)C2=CC1=O [paxilline] | 9 | – | 1 (active) | 0 (inactive) | 0 (inactive) | 0 (inactive) | 0 (inactive) | 1 (active) | 0 (inactive) | 0 (inactive) | 1 (active) | 0 (inactive) | 0 (inactive) | 0 (inactive) | 1 (active) | 1 (active) | 0 (inactive) | 9 | – | – |
| C[C@@H]1O[C@@H](O[C@H]2C[C@@H](O)[C@]3(CO)[C@H]4[C@H](O)C[C@]5(C)[C@@H](C6=CC(=O)OC6)CC[C@]5(O)[C@@H]4CC[C@]3(O)C2)[C@H](O)[C@H](O)[C@H]1O [Strophantine octahydrate] | 1 | ≤ 0.3 | 1 (active) | 1 (active) | 1 (active) | 1 (active) | 1 (active) | 1 (active) | 1 (active) | 1 (active) | 1 (active) | 1 (active) | 1 (active) | 1 (active) | 1 (active) | 1 (active) | 1 (active) | ≤ 0.3 | ≤ 0.3 | 1 |
| O=C1NC(=O)c2c1c1c3ccccc3n3c1c1c2c2ccccc2n1C1CCC3O1 | ≤ 0.3 | – | 1 (active) | 0 (inactive) | 1 (active) | 0 (inactive) | 1 (active) | 0 (inactive) | 0 (inactive) | 0 (inactive) | 1 (active) | 0 (inactive) | 1 (active) | 1 (active) | 1 (active) | 1 (active) | 0 (inactive) | 9 | ≤ 0.3 | ≤ 0.3 |
| COC(=O)[C@@]1(O)C[C@H]2O[C@]1(C)n1c3ccccc3c3c4c(c5c6ccccc6n2c5c31)C(=O)NC4 | ≤ 0.3 | ≤ 0.3 | 1 (active) | 1 (active) | 1 (active) | 1 (active) | 1 (active) | 1 (active) | 1 (active) | 1 (active) | 1 (active) | 1 (active) | 1 (active) | 1 (active) | 1 (active) | 1 (active) | 1 (active) | ≤ 0.3 | ≤ 0.3 | ≤ 0.3 |
| CC[C@@H](C(=O)[C@@H](C)[C@@H](O)[C@H](C)[C@@H]1O[C@@H]([C@@H](CC)C(=O)O)CC[C@@H]1C)[C@H]1O[C@]2(C=C[C@@H](O)[C@]3(CC[C@@](C)([C@H]4CC[C@](O)(CC)[C@H](C)O4)O3)O2)[C@H](C)C[C@@H]1C [Salinomycin Sodium] | ≤ 0.3 | 1 | 1 (active) | 1 (active) | 1 (active) | 1 (active) | 1 (active) | 1 (active) | 1 (active) | 1 (active) | 1 (active) | 1 (active) | 1 (active) | 1 (active) | 1 (active) | 1 (active) | 1 (active) | 1 | ≤ 0.3 | ≤ 0.3 |
| C[C@]12CC[C@H](O)C[C@H]1CC[C@@H]1[C@@H]2C[C@@H](O)[C@]2(C)[C@@H](C3=CC(=O)OC3)CC[C@]12O [Digoxigenin] | ≤ 0.3 | 3 | 1 (active) | 1 (active) | 1 (active) | 1 (active) | 1 (active) | 1 (active) | 1 (active) | 1 (active) | 1 (active) | 1 (active) | 1 (active) | 1 (active) | 1 (active) | 1 (active) | 1 (active) | 1 | ≤ 0.3 | ≤ 0.3 |
| CCN1CCN(C(=O)Cc2ccc(Nc3ncc(F)c(Nc4ccc(C(=O)Nc5ccccc5Cl)cc4)n3)cc2)CC1 | 1 | 1 | 1 (active) | 1 (active) | 1 (active) | 1 (active) | 1 (active) | 1 (active) | 1 (active) | 1 (active) | 1 (active) | 1 (active) | 1 (active) | 0 (inactive) | 0 (inactive) | 1 (active) | 1 (active) | ≤ 0.3 | 1 | 1 |
| N#CC(C#N)=NNc1cccc(Cl)c1 | 9 | 9 | 1 (active) | 1 (active) | 1 (active) | 1 (active) | 1 (active) | 1 (active) | 1 (active) | 1 (active) | 1 (active) | 1 (active) | 1 (active) | 1 (active) | 1 (active) | 1 (active) | 1 (active) | 9 | 9 | 9 |
